According to PubChem BioAssay (NCI):
The panel holds about 83,000 compounds, 20% with a hit somewhere; the sample as a whole holds those more often.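 48-hour exposure, single concentration, 96-well plates; percent growth endpoint where 0 means no net growth. Active: below 10.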 Active and inactive are the calls of the source.

Experiments:
Test in all cases: NCI-60 one-dose screen, 48 h (100 = growth as untreated, 0 = no growth, -100 = all killed)
NCI-H460 lung = settings: 10 µM unless noted
A549/ATCC NSCLC = settings: 10 µM unless noted
786-0 renal = settings: 10 µM unless noted
COLO 205 colon = settings: 10 µM
K-562 leukemia = settings: 10 µM unless noted
MALME-3M melanoma = settings: 10 µM unless noted
RXF 393 renal = settings: 10 µM unless noted
SF-295 CNS = settings: 10 µM unless noted
UACC-257 melanoma = settings: 10 µM unless noted
SK-MEL-5 melanoma = settings: 10 µM unless noted
LOX IMVI melanoma = settings: 10 µM unless noted
SK-MEL-2 melanoma = settings: 10 µM unless noted
UO-31 renal = settings: 10 µM unless noted
A498 renal = settings: 10 µM unless noted
HL-60(TB) leukemia = settings: 10 µM unless noted
MOLT-4 leukemia = settings: 10 µM
OVCAR-4 ovarian = settings: 10 µM unless noted
OVCAR-3 ovarian = settings: 10 µM unless noted
SW-620 colon = settings: 10 µM unless noted
CAKI-1 renal = settings: 10 µM unless noted

Measured: growth

CCCC(C)(C)c1ccc2c(c1)OC(C)(C)[C@@H]1CC=C(C)C[C@@H]21
inactive: NCI-H460 lung 106% | A549/ATCC NSCLC 88.2% | 786-0 renal 98.8% | COLO 205 colon 107% | K-562 leukemia 92.3% | MALME-3M melanoma 93.6% | RXF 393 renal 108% | SF-295 CNS 101% | UACC-257 melanoma 93.1% | SK-MEL-5 melanoma 102% | LOX IMVI melanoma 96.3% | SK-MEL-2 melanoma 94.7% | UO-31 renal 79.8% | A498 renal 83.9% | HL-60(TB) leukemia 92.7% | MOLT-4 leukemia 95.6% | OVCAR-4 ovarian 100% | OVCAR-3 ovarian 102% | SW-620 colon 97.3%

CCCCCCCCCCCCOc1ccc(C(=O)Oc2ccc(CSP3(=O)OCC4OC(n5cnc6c(N)ncnc65)C(F)C4OP(=O)(O)OCC4OC(n5ccc(=O)[nH]c5=O)C(F)C4O3)cc2)cc1 (centres undefined)
inactive: NCI-H460 lung 106% | A549/ATCC NSCLC 98.3% | 786-0 renal 89.1% | K-562 leukemia 52.1% | MALME-3M melanoma 114% | RXF 393 renal 60.8% | SF-295 CNS 110% | UACC-257 melanoma 31.4% | SK-MEL-5 melanoma 109% | LOX IMVI melanoma 85.9% | SK-MEL-2 melanoma 86.6% | UO-31 renal 92.9% | A498 renal 71.3% | MOLT-4 leukemia 68.3% | OVCAR-4 ovarian 54.2% | OVCAR-3 ovarian 98.2% | SW-620 colon 118%
active: HL-60(TB) leukemia -18.4%

CC(=O)[O][Hg][CH2]C1(C)COC(C)([CH2][Hg][O]C(C)=O)CO1 (centres undefined)
active: COLO 205 colon -77.4% | K-562 leukemia -30.8% | SK-MEL-5 melanoma -35.9% | LOX IMVI melanoma -98.4% | UO-31 renal -39.3% | CAKI-1 renal -100% | MOLT-4 leukemia -19.9% | OVCAR-3 ovarian -100% | SW-620 colon -92.3%
inactive: NCI-H460 lung 78.1% | 786-0 renal 79% | SF-295 CNS 69.2% | UACC-257 melanoma 93.6% | SK-MEL-2 melanoma 63.2% | A498 renal 75.8% | HL-60(TB) leukemia 74.4% | OVCAR-4 ovarian 123%

CCOP(=O)(OCC)Oc1ccc(Sc2ccc(OP(=O)(OCC)OCC)cc2)cc1
inactive: NCI-H460 lung 113% | A549/ATCC NSCLC 97.5% | 786-0 renal 92.6% | COLO 205 colon 110% | K-562 leukemia 102% | MALME-3M melanoma 93.5% | RXF 393 renal 106% | SF-295 CNS 97.5% | UACC-257 melanoma 93.1% | SK-MEL-5 melanoma 100% | LOX IMVI melanoma 107% | SK-MEL-2 melanoma 94% | UO-31 renal 75% | CAKI-1 renal 93.1% | A498 renal 85.2% | HL-60(TB) leukemia 96% | MOLT-4 leukemia 93.8% | OVCAR-4 ovarian 116% | OVCAR-3 ovarian 111% | SW-620 colon 113%
